Sa RN4220 lethal = S. aureus RN4220 growth inhibition. OD600, 16 h. inhibition, % (concentration not given with the values). 0.33% of 330,000 active; in the data active means inhibition above about 85%;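 further: plate controls were untreated cells for no effect and reference antibiotic for full effect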
Sa ugtP lethal = growth inhibition of S. aureus ugtP deletion strain; growth inhibition, % (no concentration beside the values); 0.54% of 330,000 active; S. aureus RN4220 ugtP deletion, OD600 growth, 16 h; in the data active means growth inhibition above about 68%;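 further: plate controls were untreated wells for no effect and antibiotic for full effect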
PriA SSB inh = blocks PriA binding to SSB C-terminal tail; AID 1272365; AlphaScreen SSBct-PriA binding, biotinylated peptide; inhibition, % at 33 µM; 0.6% of 430,000 active; in the data active means inhibition mostly above about 37%, no sharp cut-off; inactive means mostly below about 20%;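 further: plate controls were negative control peptide for no effect and reference peptide for full effect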
An asterisk follows results filed as active; ! = not active in a repeat. This is a sample that favours compounds with a hit; in the whole collection about 1% have one here.

O=C(NC(=S)Nc1ccc(S(=O)(=O)Nc2nccs2)cc1)c1cccnc1 was read as PriA SSB inh 3.0.
CCN(CC)c1ccc(Nc2nc(Cl)ncc2Br)cc1 was read as Sa RN4220 lethal 0.9, Sa ugtP lethal -3.2 and PriA SSB inh 41.4*.
O=C(NC(=S)Nc1ccc(S(=O)(=O)Nc2nccs2)cc1)c1ccccc1F was read as Sa RN4220 lethal 50.8, Sa ugtP lethal 5.6 and PriA SSB inh -3.3.
`CCn1nc(-c2ccccc2)nc2c(=O)n(C)c(=O)nc1-2` gave Sa RN4220 lethal 94.9*, Sa ugtP lethal 99.9* and PriA SSB inh -22.1.
For CC1=C(C(=O)Nc2ccccn2)C(c2ccccc2OCc2ccccc2)NC(=S)N1 (stereo not drawn) the results were PriA SSB inh 16.0.
Screening O=S(=O)(Cc1ccccc1)NCCc1cccc(Cl)c1 returned Sa RN4220 lethal 3.9, Sa ugtP lethal 1.0 and PriA SSB inh -21.7.
For O=C(Cn1ccc2ccccc21)N1CCC(Oc2ncccc2Br)CC1 the results were PriA SSB inh 13.0.
`CCn1ccc(C(=O)NC2C(=O)N3C(C(=O)O)=C(C)CSC23)n1` (stereo not drawn) gave Sa RN4220 lethal 8.7, Sa ugtP lethal 6.6 and PriA SSB inh -9.8.
`CCOC(=O)c1c(C)[nH]c(N=Nc2ccccc2C)c1C` gave Sa RN4220 lethal 28.0, Sa ugtP lethal 84.7 and PriA SSB inh 62.0*!.
Screening O=C(Nc1nc(-c2ccc(Cl)s2)cs1)c1cccs1 returned Sa RN4220 lethal 54.3, Sa ugtP lethal 98.9* and PriA SSB inh -13.8.
Screening COC(CN1C(=O)C(=O)C(=C(O)c2ccccc2)C1c1ccccn1)OC (stereo not drawn) returned PriA SSB inh -0.5.
NC(=O)c1ccccc1OCC#CCNC(=O)c1cnn(-c2ccccc2)n1 was read as PriA SSB inh 15.0.
Screening O=S(=O)(N=C(Sc1ccc(Cl)cc1)c1ccccc1)c1ccccc1 returned Sa RN4220 lethal 26.2, Sa ugtP lethal 92.1* and PriA SSB inh 4.7.
`CC(=O)Nc1cc(C)nn1-c1nc(C)cc(=O)[nH]1` gave PriA SSB inh 24.0.
`COc1cc(-c2nc3cnccn3c2Nc2ccc3c(c2)OCCO3)ccc1O` gave Sa RN4220 lethal 2.5, Sa ugtP lethal -0.1 and PriA SSB inh 21.9.
Screening CC(=O)Nc1ccc(SCc2cccc(C(F)(F)F)c2)nn1 returned PriA SSB inh 0.0.
Screening O=C(CSc1n[nH]c(-c2ccccn2)n1)Nc1ccc(Cl)cc1 returned PriA SSB inh -24.3.
Screening CC(OC(=O)CNS(=O)(=O)c1ccc2ccccc2c1)C(=O)N(C)c1ccccc1 (stereo not drawn) returned Sa RN4220 lethal 0.4, Sa ugtP lethal -1.5 and PriA SSB inh 0.7.
`COc1cccc(C(=O)NCC(=O)N2CCC(S(=O)(=O)c3ccc(F)cc3)CC2)c1` gave PriA SSB inh -5.0.
`O=C(Oc1ccccc1)c1cc2ccccc2o1` gave Sa RN4220 lethal 1.7, Sa ugtP lethal 100.7* and PriA SSB inh -7.4.
For CC(C)(C)OC(=O)N1CCCC1C(=O)Nc1cnn(C2CCOC2)c1 (stereo not drawn) the results were PriA SSB inh -19.0.
Screening O=C(c1ccc(-c2cc(O)c3ncccc3c2)cc1)N1CCNCC1 returned Sa RN4220 lethal -7.5, Sa ugtP lethal 0.9 and PriA SSB inh 74.4*.
C=CCn1c(CSc2ccccc2[N+](=O)[O-])n[nH]c1=S was read as Sa RN4220 lethal 3.4, Sa ugtP lethal -3.0 and PriA SSB inh -4.6.
C=CCn1c(SCCC(=O)NCCc2ccccc2)nc2scc(-c3ccccc3)c2c1=O was read as PriA SSB inh -14.0.
Screening COc1cccc(C(=O)Nc2nnc(-c3ccc(F)cc3)o2)c1 returned Sa RN4220 lethal 42.3, Sa ugtP lethal 22.6 and PriA SSB inh 0.9.
`Cc1[nH][nH]c(=O)c1C(c1c(C)[nH][nH]c1=O)c1cn(Cc2ccc(Cl)c(Cl)c2)c2ccccc12` gave Sa RN4220 lethal 36.4, Sa ugtP lethal 88.0* and PriA SSB inh 24.4.
COc1cccc2cc(-c3nnc(NC(=O)c4cccc(S(C)(=O)=O)c4)o3)oc12 was read as PriA SSB inh 90.0*.
Screening O=C(Cn1ncccc1=O)NC(c1cccnc1)C1CCOCC1 (stereo not drawn) returned PriA SSB inh -14.0.
Screening Cc1sc2cc3c(c(C(=O)c4ccccc4)[n+]2c1C)-c1cccc2cccc-3c12 returned Sa RN4220 lethal 100.1*, Sa ugtP lethal 100.1* and PriA SSB inh 22.1.
Screening Cc1c[nH]c2cccc(OCC(CNC(C)(C)C)OC(=O)c3ccccc3)c12 (stereo not drawn) returned Sa RN4220 lethal 1.2, Sa ugtP lethal 2.9 and PriA SSB inh 49.3*.
COc1nn(C)cc1C(=O)Nc1cc(C)ccc1C was read as PriA SSB inh -3.0.
`Cc1cn2nc(C(=O)Nc3ccccn3)cc2c(=O)[nH]1` gave PriA SSB inh -17.0.
For COCCN(Cc1ccoc1)C(=O)CN1C(=O)CCC1=O the results were PriA SSB inh -10.0.
For Nc1ccc2c3c(cccc13)-c1ccccc1-2 the results were Sa RN4220 lethal 70.8, Sa ugtP lethal 85.1* and PriA SSB inh -85.5.
For CCOC(=O)C(=O)Cc1nc(OCc2ccccc2)cc(OCc2ccccc2)n1 the results were Sa RN4220 lethal -1.4, Sa ugtP lethal 22.3 and PriA SSB inh -0.2.
COc1cccc2cc(-c3nnc(NC(=O)c4ccc(N(C)C)cc4)o3)oc12 was read as PriA SSB inh 13.0.
For CCN(Cc1ccccc1)S(=O)(=O)c1ccc(C(=O)N(CCCN(C)C)c2nc3cc4c(cc3s2)OCO4)cc1 the results were Sa RN4220 lethal 0.2, Sa ugtP lethal -5.2 and PriA SSB inh 34.7.
Screening Cc1csc(NC(=O)CSc2ccccn2)n1 returned PriA SSB inh 46.1.
`COc1cc(/C=C2\SC(=S)N(NS(=O)(=O)c3ccc(C)cc3)C2=O)ccc1O` gave Sa RN4220 lethal 85.7*, Sa ugtP lethal 70.6 and PriA SSB inh 6.0.
Screening O=C(c1csc(-c2cnccn2)n1)N1CCN(c2ccccc2)CC1 returned PriA SSB inh -14.0.
For O=[N+]([O-])c1ccc(N2CCCC2)cc1N1CCCCC1 the results were PriA SSB inh 97.2*.
For CCOC(=O)C(Cc1nc(OCc2ccccc2)cc(OCc2ccccc2)n1)=NO the results were Sa RN4220 lethal -0.9, Sa ugtP lethal 87.4* and PriA SSB inh -17.9.
CC1CCN(C(=O)Cn2cc(SCC(=O)Nc3ccc(Br)cc3)c3ccccc32)CC1 was read as PriA SSB inh -6.0.
`Cc1ccc2oc(C(=O)N(Cc3ccc(N(C)C)cc3)CC3CCCO3)c(C)c2c1` (stereo not drawn) gave Sa RN4220 lethal 2.1, Sa ugtP lethal 20.5 and PriA SSB inh 15.7.
`CCCCCn1c(=O)c(C(=O)Nc2ccccc2S(N)(=O)=O)c(O)c2ccccc21` gave Sa RN4220 lethal 99.9*, Sa ugtP lethal 99.6* and PriA SSB inh 2.0.
Screening COc1ccc(-c2csc(NC(=O)c3ccoc3C)n2)cc1 returned Sa RN4220 lethal -3.8, Sa ugtP lethal 16.7 and PriA SSB inh -3.7.
O=[N+]([O-])c1ccc(C=NNc2ccnc3cc(Cl)ccc23)o1 was read as Sa RN4220 lethal 5.2, Sa ugtP lethal 7.6 and PriA SSB inh 59.5*.
`O=C(Nc1ccc(F)cc1)Nc1ccc(CN2CCN(c3ccccn3)CC2)cc1` gave PriA SSB inh 1.0.
Screening Cc1ccc(N=Nc2ccc3ccccc3c2O)cc1 returned Sa RN4220 lethal -12.7, Sa ugtP lethal 30.5 and PriA SSB inh -5.3.
`Cc1cc(NC(=O)Cc2ccc3ccccc3c2)n(C(C)C)n1` gave PriA SSB inh 12.0.
O=C(Cn1c(S(=O)(=O)Cc2ccccc2)nc2ccccc21)N1CCN(c2ccccc2)CC1 was read as PriA SSB inh 54.0*.

Source: PubChem (several laboratories)
